Here are results for one sequence from article PMC7862700, “An all-to-all approach to the identification of sequence-specific readers for epigenetic DNA modifications on cytosine”.

Assay in all cases: DAPPL (digital affinity profiling via proximity ligation, sequencing); 10 mM Tris-HCl pH 7.5, 50 mM NaCl, 1 mM DTT, 4% glycerol, room temperature, 30 min; GST-TFs on glutathione beads, 16-mer random dsDNA library, 0.1% formaldehyde crosslink after washing; high values mean tight binding
The target in one assay is T1, FLI1 (Homo sapiens, UniProt Q01543 1-452).
T1 sequence: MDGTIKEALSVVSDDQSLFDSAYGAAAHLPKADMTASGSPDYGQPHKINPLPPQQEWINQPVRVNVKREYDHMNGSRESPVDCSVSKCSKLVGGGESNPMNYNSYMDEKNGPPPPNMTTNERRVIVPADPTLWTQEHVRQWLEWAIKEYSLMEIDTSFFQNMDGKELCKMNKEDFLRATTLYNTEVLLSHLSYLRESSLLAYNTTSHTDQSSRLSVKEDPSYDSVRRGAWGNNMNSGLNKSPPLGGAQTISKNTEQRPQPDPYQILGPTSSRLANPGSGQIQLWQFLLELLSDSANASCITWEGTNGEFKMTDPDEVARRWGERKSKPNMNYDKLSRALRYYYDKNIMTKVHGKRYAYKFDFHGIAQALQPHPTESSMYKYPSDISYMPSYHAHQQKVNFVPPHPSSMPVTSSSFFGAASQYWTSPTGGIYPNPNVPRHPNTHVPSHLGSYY
Particulars: protein: recombinant; tags: N-terminal GST; dsDNA, one strand shown. The procedure, abridged: (§1)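 Beads coated with glutathione captured GST-fused human transcription factors that had been expressed in yeast, and the factors were then given DNA barcodes and pooled with a tag-only sample. The pools were incubated with 200 nmole of a random double-stranded 16-mer DNA library in Tris/NaCl/DTT/glycerol buffer for 30 min at room temperature, washed, crosslinked with 0.1% formaldehyde and proximity-ligated with BsaI/T4 ligase at 37 °C for 1 h. PCR amplification and Illumina NextSeq500 sequencing came last. Binding signal is each hexamer's read frequency for a factor divided by its frequency for the tag-only sample.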

Another assay concerns the target T2, ELK1 (Homo sapiens, UniProt P19419 1-428).
T2 sequence: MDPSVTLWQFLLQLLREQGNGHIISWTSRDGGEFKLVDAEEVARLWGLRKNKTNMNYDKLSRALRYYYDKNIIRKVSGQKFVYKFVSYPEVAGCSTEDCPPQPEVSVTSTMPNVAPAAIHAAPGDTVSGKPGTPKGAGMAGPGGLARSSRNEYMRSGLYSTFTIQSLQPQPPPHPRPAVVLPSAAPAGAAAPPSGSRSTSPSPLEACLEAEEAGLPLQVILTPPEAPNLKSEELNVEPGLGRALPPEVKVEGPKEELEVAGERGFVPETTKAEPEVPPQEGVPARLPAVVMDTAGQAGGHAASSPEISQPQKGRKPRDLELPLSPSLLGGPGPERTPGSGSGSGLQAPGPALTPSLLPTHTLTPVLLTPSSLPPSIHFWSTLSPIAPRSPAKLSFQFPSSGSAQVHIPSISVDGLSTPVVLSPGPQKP
As to conditions: protein: recombinant; tags: N-terminal GST; dsDNA, one strand shown. Summed up: as §1

Another assay addresses T3, GABPA (Homo sapiens, UniProt Q06546 1-454).
T3 sequence: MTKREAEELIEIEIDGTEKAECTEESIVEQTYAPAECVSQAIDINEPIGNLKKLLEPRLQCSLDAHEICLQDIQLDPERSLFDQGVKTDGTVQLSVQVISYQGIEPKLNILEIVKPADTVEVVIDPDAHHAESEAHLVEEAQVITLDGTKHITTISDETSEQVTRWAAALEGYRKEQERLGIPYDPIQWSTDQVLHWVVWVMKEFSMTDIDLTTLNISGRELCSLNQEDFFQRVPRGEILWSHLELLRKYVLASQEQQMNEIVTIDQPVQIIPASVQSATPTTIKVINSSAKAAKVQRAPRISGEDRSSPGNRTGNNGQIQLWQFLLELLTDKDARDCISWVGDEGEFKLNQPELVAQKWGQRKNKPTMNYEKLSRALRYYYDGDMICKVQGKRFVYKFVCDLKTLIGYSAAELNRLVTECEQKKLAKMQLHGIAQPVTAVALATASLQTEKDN
As to conditions: protein: recombinant; tags: N-terminal GST; dsDNA, one strand shown. Summed up: as §1

Another assay addresses T4, ERG (Homo sapiens, UniProt P11308 1-479).
T4 sequence: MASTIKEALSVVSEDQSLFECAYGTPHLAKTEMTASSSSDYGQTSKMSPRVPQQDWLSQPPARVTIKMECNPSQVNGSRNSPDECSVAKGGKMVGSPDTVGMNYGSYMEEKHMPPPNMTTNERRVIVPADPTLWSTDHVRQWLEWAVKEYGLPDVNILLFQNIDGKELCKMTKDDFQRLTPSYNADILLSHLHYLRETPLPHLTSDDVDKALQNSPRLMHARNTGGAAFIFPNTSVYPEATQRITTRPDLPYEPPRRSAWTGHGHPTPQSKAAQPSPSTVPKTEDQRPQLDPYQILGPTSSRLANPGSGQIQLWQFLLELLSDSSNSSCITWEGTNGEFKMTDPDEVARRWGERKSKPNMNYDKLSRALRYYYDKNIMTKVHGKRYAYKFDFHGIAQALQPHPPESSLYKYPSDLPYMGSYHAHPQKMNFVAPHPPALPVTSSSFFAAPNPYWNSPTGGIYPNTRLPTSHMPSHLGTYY
As to conditions: protein: recombinant; tags: N-terminal GST; dsDNA, one strand shown. Summed up: as §1

The next assay addresses ELF1 (Homo sapiens, UniProt P32519 1-619). As to conditions: protein: recombinant; tags: N-terminal GST; dsDNA, one strand shown. The procedure, abridged:
as §1

The next assay has as its target T5, EHF (Homo sapiens, UniProt Q9NZC4 1-300).
T5 sequence: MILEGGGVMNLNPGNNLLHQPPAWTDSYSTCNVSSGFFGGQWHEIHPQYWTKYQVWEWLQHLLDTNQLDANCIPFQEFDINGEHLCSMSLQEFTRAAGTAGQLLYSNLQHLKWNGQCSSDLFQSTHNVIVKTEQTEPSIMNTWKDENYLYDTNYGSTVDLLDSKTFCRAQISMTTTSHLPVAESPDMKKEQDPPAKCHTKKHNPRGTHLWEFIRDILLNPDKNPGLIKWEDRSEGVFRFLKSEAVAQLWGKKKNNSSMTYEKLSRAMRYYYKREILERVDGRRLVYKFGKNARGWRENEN
Particulars: protein: recombinant; tags: N-terminal GST; dsDNA, one strand shown. Summed up:
as §1

The target of the next assay is SPI1 (Homo sapiens, UniProt P17947 1-270). Particulars: protein: recombinant; tags: N-terminal GST; dsDNA, one strand shown. The procedure, abridged:
as §1

The target in a further assay is SPIB (Homo sapiens, UniProt Q01892 1-262). As to conditions: protein: recombinant; tags: N-terminal GST; dsDNA, one strand shown. The procedure, abridged: as §1
SPIB, sequence (Q01892 whole entry): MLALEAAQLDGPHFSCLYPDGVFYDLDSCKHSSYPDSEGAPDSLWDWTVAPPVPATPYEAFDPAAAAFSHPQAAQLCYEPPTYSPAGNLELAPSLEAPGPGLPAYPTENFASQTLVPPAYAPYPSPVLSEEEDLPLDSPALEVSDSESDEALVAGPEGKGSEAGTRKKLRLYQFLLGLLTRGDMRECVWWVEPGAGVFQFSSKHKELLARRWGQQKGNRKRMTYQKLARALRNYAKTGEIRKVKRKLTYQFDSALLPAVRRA
The next assay addresses T6, ELK3 (Homo sapiens, UniProt P41970 1-407).
T6 sequence: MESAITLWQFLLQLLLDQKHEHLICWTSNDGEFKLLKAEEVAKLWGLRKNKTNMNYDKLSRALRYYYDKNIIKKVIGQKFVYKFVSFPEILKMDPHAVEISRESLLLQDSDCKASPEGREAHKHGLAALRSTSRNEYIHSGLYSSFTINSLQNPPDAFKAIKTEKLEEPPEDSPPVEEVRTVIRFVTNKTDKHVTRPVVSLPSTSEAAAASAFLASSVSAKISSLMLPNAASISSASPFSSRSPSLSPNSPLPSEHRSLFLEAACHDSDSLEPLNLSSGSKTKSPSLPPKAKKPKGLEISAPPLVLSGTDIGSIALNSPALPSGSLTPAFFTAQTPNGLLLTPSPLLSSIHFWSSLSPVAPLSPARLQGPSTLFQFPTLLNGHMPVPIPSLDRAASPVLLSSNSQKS
As to conditions: protein: recombinant; tags: N-terminal GST; dsDNA, one strand shown. Summed up: as §1

The target in a further assay is T7, FEV (Homo sapiens, UniProt Q99581 1-238).
T7 sequence: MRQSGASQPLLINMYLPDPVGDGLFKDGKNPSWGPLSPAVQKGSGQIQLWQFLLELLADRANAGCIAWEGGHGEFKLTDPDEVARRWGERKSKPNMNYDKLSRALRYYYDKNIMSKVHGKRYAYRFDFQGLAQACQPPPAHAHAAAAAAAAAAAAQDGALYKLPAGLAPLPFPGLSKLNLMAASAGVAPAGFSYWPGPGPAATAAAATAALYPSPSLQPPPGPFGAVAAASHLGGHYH
As to conditions: protein: recombinant; tags: N-terminal GST; dsDNA, one strand shown. The procedure, abridged:
as §1

A further assay has as its target ETV5 (Homo sapiens, UniProt P41161 1-510). As to conditions: protein: recombinant; tags: N-terminal GST; dsDNA, one strand shown. Summed up: as §1
In a further assay the target is HSF1 (Homo sapiens, UniProt Q00613 1-529). Particulars: protein: recombinant; tags: N-terminal GST; chain copies: 3; dsDNA, one strand shown. The procedure, abridged: as §1
HSF1, sequence (Q00613 whole entry): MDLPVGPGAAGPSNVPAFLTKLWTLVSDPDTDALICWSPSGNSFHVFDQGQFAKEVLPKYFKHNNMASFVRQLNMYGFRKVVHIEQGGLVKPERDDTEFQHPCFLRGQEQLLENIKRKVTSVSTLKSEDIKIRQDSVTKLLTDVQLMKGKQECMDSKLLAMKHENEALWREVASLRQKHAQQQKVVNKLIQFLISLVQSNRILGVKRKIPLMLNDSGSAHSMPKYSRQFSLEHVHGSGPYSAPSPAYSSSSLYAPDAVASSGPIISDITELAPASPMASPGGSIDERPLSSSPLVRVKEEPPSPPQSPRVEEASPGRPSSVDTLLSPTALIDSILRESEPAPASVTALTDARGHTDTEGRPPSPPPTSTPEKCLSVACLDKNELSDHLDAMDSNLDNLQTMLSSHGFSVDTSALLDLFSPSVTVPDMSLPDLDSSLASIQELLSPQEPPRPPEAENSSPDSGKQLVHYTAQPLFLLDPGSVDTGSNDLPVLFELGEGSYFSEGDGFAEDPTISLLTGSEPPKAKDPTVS
For a further assay, the target named is T8, SPIC (Homo sapiens, UniProt Q8N5J4 1-248).
T8 sequence: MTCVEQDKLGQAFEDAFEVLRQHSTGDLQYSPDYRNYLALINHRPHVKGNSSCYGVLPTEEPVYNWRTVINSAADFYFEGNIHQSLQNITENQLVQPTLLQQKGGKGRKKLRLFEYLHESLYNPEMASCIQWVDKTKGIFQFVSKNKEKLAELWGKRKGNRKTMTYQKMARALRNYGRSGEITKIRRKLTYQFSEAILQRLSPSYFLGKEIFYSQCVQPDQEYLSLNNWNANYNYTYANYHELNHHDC
Particulars: protein: recombinant; tags: N-terminal GST; dsDNA, one strand shown. The procedure, abridged: as §1

The target of the next assay is ELF4 (Homo sapiens, UniProt Q99607 1-663). As to conditions: protein: recombinant; tags: N-terminal GST; dsDNA, one strand shown. The procedure, abridged:
as §1

The target in the next assay is T9, ETV2 (Homo sapiens, UniProt O00321 1-342).
T9 sequence: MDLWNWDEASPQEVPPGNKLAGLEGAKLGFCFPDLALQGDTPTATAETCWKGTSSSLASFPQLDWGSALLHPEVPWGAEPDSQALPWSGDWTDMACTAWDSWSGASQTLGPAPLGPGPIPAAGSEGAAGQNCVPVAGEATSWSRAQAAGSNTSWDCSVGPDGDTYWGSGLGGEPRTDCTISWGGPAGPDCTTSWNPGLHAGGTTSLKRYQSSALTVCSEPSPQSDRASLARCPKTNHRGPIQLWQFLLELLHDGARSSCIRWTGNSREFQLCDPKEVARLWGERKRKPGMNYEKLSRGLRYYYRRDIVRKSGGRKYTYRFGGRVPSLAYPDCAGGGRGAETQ
Particulars: protein: recombinant; tags: N-terminal GST; dsDNA, one strand shown. The procedure, abridged:
as §1

The next assay addresses T10, ELF3 (Homo sapiens, UniProt P78545 1-371).
T10 sequence: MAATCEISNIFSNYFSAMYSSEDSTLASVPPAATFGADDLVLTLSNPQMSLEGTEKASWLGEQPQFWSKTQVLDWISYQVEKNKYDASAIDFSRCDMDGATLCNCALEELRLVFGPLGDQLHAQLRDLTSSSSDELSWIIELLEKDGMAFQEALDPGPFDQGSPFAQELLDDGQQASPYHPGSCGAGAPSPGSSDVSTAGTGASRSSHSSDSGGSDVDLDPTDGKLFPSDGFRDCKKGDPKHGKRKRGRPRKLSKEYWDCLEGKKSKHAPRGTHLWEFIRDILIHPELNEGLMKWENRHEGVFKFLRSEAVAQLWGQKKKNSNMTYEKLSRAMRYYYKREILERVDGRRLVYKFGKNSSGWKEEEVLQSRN
As to conditions: protein: recombinant; tags: N-terminal GST; dsDNA, one strand shown. The procedure, abridged: as §1

Another assay deals with CRX (Homo sapiens, UniProt O43186 1-299). As to conditions: protein: recombinant; tags: N-terminal GST; dsDNA, one strand shown. Summed up: as §1
CRX, sequence (O43186 whole entry): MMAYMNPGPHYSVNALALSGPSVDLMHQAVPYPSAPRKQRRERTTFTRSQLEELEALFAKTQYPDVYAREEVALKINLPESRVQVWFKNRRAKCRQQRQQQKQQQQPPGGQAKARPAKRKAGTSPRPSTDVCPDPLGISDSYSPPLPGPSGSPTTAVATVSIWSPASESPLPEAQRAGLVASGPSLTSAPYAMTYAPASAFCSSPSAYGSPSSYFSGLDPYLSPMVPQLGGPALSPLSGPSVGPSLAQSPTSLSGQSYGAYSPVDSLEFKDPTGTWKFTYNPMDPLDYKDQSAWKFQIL
For another assay, the target named is ETV1 (Homo sapiens, UniProt P50549 1-477). As to conditions: protein: recombinant; tags: N-terminal GST; dsDNA, one strand shown. Summed up: as §1
ETV1, sequence (P50549 whole entry): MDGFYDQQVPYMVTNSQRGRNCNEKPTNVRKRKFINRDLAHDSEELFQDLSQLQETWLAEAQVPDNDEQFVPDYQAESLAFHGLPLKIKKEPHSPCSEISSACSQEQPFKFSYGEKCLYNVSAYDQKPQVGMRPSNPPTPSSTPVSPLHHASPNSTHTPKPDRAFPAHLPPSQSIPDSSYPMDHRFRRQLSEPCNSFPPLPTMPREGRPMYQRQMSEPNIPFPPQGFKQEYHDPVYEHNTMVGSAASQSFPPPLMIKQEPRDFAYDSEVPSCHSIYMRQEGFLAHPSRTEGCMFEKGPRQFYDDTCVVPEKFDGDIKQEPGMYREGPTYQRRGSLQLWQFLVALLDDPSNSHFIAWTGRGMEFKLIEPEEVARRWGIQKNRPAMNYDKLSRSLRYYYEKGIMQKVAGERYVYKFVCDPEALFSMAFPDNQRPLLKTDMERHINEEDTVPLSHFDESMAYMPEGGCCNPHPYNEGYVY

ELF1, sequence (P32519 whole entry): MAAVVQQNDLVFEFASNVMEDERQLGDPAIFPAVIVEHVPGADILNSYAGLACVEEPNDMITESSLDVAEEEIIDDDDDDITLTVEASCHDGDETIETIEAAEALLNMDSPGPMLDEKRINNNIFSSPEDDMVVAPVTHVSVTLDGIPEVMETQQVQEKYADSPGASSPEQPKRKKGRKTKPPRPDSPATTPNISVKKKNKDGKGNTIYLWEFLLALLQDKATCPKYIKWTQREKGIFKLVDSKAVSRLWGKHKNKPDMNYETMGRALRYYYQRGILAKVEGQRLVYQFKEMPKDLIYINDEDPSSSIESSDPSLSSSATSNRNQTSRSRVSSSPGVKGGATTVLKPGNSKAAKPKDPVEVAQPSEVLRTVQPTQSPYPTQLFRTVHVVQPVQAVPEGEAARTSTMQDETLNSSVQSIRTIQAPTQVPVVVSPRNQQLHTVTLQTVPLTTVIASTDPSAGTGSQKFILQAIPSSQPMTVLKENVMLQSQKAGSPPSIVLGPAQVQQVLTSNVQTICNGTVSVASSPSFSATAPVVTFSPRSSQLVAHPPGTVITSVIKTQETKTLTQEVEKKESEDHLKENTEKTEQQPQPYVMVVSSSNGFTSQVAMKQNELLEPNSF
ETV5, sequence (P41161 whole entry): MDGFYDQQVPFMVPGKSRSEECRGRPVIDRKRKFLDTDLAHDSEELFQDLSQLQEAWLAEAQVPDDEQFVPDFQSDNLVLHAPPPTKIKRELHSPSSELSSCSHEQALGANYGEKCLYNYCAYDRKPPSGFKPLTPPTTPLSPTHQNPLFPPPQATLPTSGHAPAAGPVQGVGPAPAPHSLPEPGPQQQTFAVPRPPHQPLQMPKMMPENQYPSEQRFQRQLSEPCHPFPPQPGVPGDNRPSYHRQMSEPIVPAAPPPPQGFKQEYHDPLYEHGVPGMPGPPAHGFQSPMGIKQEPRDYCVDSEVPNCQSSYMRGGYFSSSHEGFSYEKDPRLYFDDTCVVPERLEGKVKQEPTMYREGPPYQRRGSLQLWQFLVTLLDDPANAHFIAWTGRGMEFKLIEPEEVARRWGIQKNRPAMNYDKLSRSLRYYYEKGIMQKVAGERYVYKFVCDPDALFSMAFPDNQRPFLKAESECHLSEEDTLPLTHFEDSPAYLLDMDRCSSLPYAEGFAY
ELF4, sequence (Q99607 whole entry): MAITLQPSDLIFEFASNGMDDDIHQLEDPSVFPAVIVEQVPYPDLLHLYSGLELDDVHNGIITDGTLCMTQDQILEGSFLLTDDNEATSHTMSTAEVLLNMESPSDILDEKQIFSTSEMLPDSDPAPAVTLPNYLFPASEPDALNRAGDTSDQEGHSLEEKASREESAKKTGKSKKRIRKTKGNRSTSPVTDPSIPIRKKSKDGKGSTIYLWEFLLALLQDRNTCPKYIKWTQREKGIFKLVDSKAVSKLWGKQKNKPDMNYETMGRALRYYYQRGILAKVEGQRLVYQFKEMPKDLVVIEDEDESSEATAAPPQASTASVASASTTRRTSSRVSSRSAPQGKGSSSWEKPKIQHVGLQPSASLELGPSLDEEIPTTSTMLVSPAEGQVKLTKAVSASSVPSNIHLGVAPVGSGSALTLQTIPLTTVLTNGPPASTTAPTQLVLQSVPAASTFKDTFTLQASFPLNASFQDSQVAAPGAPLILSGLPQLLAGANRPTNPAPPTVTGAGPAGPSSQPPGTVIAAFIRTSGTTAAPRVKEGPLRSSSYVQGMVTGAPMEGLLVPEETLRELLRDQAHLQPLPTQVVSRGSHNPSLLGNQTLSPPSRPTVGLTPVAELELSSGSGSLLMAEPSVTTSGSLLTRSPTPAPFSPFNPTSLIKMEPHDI

On to TGATTC, for which the binding signal is 1.12 fold enrichment (6-mer frequency, TF over GST control) with FLI1; 1.09 fold enrichment (6-mer frequency, TF over GST control) with ELK1; 1.1 fold enrichment (6-mer frequency, TF over GST control) in the assay with GABPA; 1.08 fold enrichment (6-mer frequency, TF over GST control) in the assay with ERG; 1.1 fold enrichment (6-mer frequency, TF over GST control) with ELF1; 1.12 fold enrichment (6-mer frequency, TF over GST control) with EHF. Moreover, the binding signal with SPI1 is 1.06 fold enrichment (6-mer frequency, TF over GST control); with SPIB, 1.17 fold enrichment (6-mer frequency, TF over GST control); with ELK3 it was 1.02 fold enrichment (6-mer frequency, TF over GST control); with FEV, 1.03 fold enrichment (6-mer frequency, TF over GST control); with ETV5, 1.1 fold enrichment (6-mer frequency, TF over GST control); with HSF1, 1.18 fold enrichment (6-mer frequency, TF over GST control). The binding signal was 1.11 fold enrichment (6-mer frequency, TF over GST control) with SPIC; 1.07 fold enrichment (6-mer frequency, TF over GST control) with ELF4; 1.03 fold enrichment (6-mer frequency, TF over GST control) with ETV2; 1.12 fold enrichment (6-mer frequency, TF over GST control) with ELF3; 1.12 fold enrichment (6-mer frequency, TF over GST control) in the assay with CRX; 1.18 fold enrichment (6-mer frequency, TF over GST control) in the assay with ETV1.
